Source: PubChem BioAssay AID1159580 (chemical genetic matrix, 2015)
Several values for one entry are separate records, joined by “and”; a condition that tells them apart may be missing. Equal values may be shown once. The whole screen tested about 5,500 compounds, of which about 2,000 (36%) were called active. About 18% were inconclusive and are not listed. No stated cut-off is given here; in the data, active means normalized growth mostly below about 0.91 (no sharp cut-off); inconclusive means no clear call, values can overlap the other calls; inactive means mostly above about 0.92. Some of the results follow.

Test: chemical genetic growth profiling, strain panel (AID 1159580);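 further: tested at 20 µM; growth read once vehicle control cultures reached saturation at 30 °C; 1 = growth at the plate median or of vehicle wells; lower values mean less growth of the strain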
Settings: S. cerevisiae deletion strains, growth OD

Measured: normalized growth

COc1cc(NS(=O)(=O)c2ccc(N)cc2)nc(OC)n1
inactive: locus YAL021C, strain ccr4, hits give low values 0.976 | locus YAL026C, strain drs2, hits give low values 0.982 | locus YAL030W, strain snc1, hits give low values 0.976 | locus YBL061C, strain skt5, hits give low values 0.97 | locus YBR009C, strain hhf1, hits give low values 0.977 | locus YBR021W, strain FUR4, hits give low values 0.983 | locus YBR023C, strain chs3, hits give low values 0.977 | locus YBR171W, strain sec66, hits give low values 0.968 | locus YBR229C, strain ROT2, hits give low values 0.987 | locus YBR231C, strain swc5, hits give low values 0.971 | locus YBR279W, strain paf1, hits give low values 0.961 | locus YCL011C, strain gbp2, hits give low values 0.986 | locus YCL016C, strain dcc1, hits give low values 0.978 | locus YCL029C, strain bik1, hits give low values 0.978 | locus YCL061C, strain MRC1, hits give low values 0.97 | locus YCL069W, strain vba3, hits give low values 0.985 | locus YCR088W, strain abp1, hits give low values 0.962 | locus YDL005C, strain med2, hits give low values 0.979 | locus YDL035C, strain GPR1, hits give low values 0.976 | locus YDL040C, strain nat1, hits give low values 0.963 | locus YDL074C, strain BRE1, hits give low values 0.995 | locus YDL101C, strain DUN1, hits give low values 0.985 | locus YDL134C, strain PPH21, hits give low values 0.968 | locus YDL185W, strain tfp1, hits give low values 0.982 | locus YDL192W, strain arf1, hits give low values 0.984 | locus YDR001C, strain nth1, hits give low values 0.978 | locus YDR069C, strain doa4, hits give low values 0.957 | locus YDR101C, strain arx1, hits give low values 0.999 | locus YDR137W, strain rgp1, hits give low values 0.984 | locus YDR150W, strain NUM1, hits give low values 0.999 | locus YDR159W, strain sac3, hits give low values 0.933 | locus YDR162C, strain NBP2, hits give low values 0.98 | locus YDR195W, strain ref2 0.942 | locus YDR297W, strain sur2, hits give low values 0.983 | locus YDR318W, strain mcm21, hits give low values 0.989 | locus YDR334W, strain swr1, hits give low values 0.974 | locus YDR335W, strain msn5, hits give low values 0.981 | locus YDR388W, hits give low values 0.977 | locus YDR392W, strain spt3, hits give low values 0.984 | locus YDR502C, strain sam2, hits give low values 0.98 | locus YEL003W, strain gim4, hits give low values 0.991 | locus YEL037C, strain rad23, hits give low values 0.965 | locus YEL061C, strain CIN8 (second series), hits give low values 0.986 | locus YEL061C, strain CIN8, hits give low values 1 | locus YER015W, strain faa2, hits give low values 0.99 | locus YER016W, strain bim1, hits give low values 0.988 | locus YER110C, hits give low values 0.972 | locus YER111C, strain swi4, hits give low values 0.973 | locus YER155C, strain BEM2 (second series), hits give low values 0.95 | locus YER155C, strain BEM2, hits give low values 0.996 | locus YER167W, strain BCK2, hits give low values 0.977 | locus YFR010W, strain ubp6, hits give low values 0.976 | locus YGL078C, strain dbp3, hits give low values 0.985 | locus YGL086W, strain mad1, hits give low values 0.997 | locus YGL167C, strain pmr1, hits give low values 0.976 | locus YGL173C, strain kem1, hits give low values 0.951 | locus YGL227W, strain vid30, hits give low values 0.97 | locus YGL240W, strain doc1, hits give low values 0.97 | locus YGL248W, strain PDE1, hits give low values 1.01 | locus YGL253W, strain hxk2, hits give low values 0.977 | locus YGR078C, strain PAC10, hits give low values 1.01 | locus YGR135W, strain pre9, hits give low values 0.979 | locus YGR229C, strain SMI1, hits give low values 0.982 | locus YGR252W, strain gcn5, hits give low values 1.03 | locus YHR013C, strain ard1, hits give low values 0.988 | locus YHR027C, strain rpn1, hits give low values 0.981 | locus YHR030C, strain SLT2, hits give low values 0.986 and 0.975 | locus YHR079C, strain IRE1 (second series), hits give low values 0.991 | locus YHR079C, strain IRE1, hits give low values 0.978 | locus YHR094C, strain hxt1, hits give low values 0.98 | locus YHR129C, strain ARP1, hits give low values 0.985 | locus YHR142W, strain chs7, hits give low values 0.969 | locus YHR200W, strain rpn10, hits give low values 0.993 | locus YIL066C, strain RNR3, hits give low values 0.982 | locus YIL073C, strain SPO22, hits give low values 0.87 | locus YIL125W, strain kgd1, hits give low values 0.994 | locus YIR030C, strain dcg1, hits give low values 0.997 | locus YJL092W, strain hpr5, hits give low values 0.982 | locus YJL095W, strain BCK1 (second series), hits give low values 0.963 | locus YJL095W, strain BCK1, hits give low values 1.03 and 0.977 | locus YJL115W, strain asf1, hits give low values 0.966 | locus YJL129C, strain trk1, hits give low values 0.969 | locus YJL134W, strain LCB3, hits give low values 0.986 | locus YJL154C, strain vps35, hits give low values 0.965 | locus YJL164C, strain tpk1, hits give low values 1 | locus YJL166W, strain qcr8, hits give low values 0.978 | locus YJL168C, strain set2, hits give low values 0.989 | locus YJL187C, strain SWE1 (second series), hits give low values 0.994 | locus YJL187C, strain SWE1, hits give low values 0.976 | locus YJR043C, strain POL32, hits give low values 0.982
